# Data taken from PubChem BioAssay (NCATS).
# Records with an inconclusive call do not appear. Where a call stands in place of a potency, no number is given. A number with no mark means an inactive call. Activity calls are given as the source filed them. The call rests on the fitted dose curve; in most records, active means well fitted inhibition curve with a large enough effect; inconclusive means small, poorly fitted or top-dose-only effect; inactive means no such curve, though single readings can be large or run the other way.
# System: Zika virus NS2B-NS3 protease (unlinked complex)
# Assay: Primary screen GU Rhodamine qHTS for Zika virus inhibitors: Unlinked NS2B-NS3 protease assay (AID 1347159); further: nearly all actives have a fitted effect of over 60% in size
# Details: Recombinant ZIKV NS2B-NS3 protease, Rhodamine110 substrate fluorescence; series mostly up to 107 µM
# Summary of the method: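 Unlinked NS2B/NS3, 25 nM; Rhod110 peptide, 1.5 microM; compounds, up to 114 microM. Reaction run 15 min at RT in 10 mM Tris-HCl pH 8.0, 0.01% Tween 20; kinetic fluorescence change fitted with a 4-parameter Hill model.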
# Potency means the concentration at half of the fitted maximal effect.
Structure (SMILES),Potency,"activity change, negative = inhibition"
Cc1ccc(C(=O)Nc2ccc(CN3CCN(C)CC3)c(C(F)(F)F)c2)cc1C#Cc1cnc2cccnn12,inactive,
CNC(=O)c1nn(C)c2c1C(C)(C)Cc1cnc(Nc3ccc(N4CCN(C)CC4)cc3)nc1-2,inactive,
NC(=O)c1cccc2cn(-c3ccc([C@@H]4CCCNC4)cc3)nc12,inactive,
Nc1ccccc1NC(=O)c1ccc(CNC(=O)OCc2cccnc2)cc1,inactive,
CC(=O)Nc1nc(C)c(-c2ccc(Cl)c(S(=O)(=O)NCCO)c2)s1,inactive,
Cc1[nH]nc2ccc(-c3cncc(OC[C@@H](N)Cc4ccccc4)c3)cc12,inactive,
CC(C)c1cc(C(=O)N2Cc3ccc(CN4CCN(C)CC4)cc3C2)c(O)cc1O,inactive,
COc1cc2c(NC3CCN(C(C)C)CC3)nc(C3CCCCC3)nc2cc1OCCCN1CCCC1,inactive,
Cc1nc(N)ncc1-c1nc(N2CCOCC2)c2sc(C(C)(C)O)cc2n1,inactive,
COc1c(OCCCN2CCOCC2)ccc2c3n(c(=NC(=O)c4cnc(N)nc4)nc12)CCN3,,19.8% [at 19.1 µM]
Nc1cc(C(F)(F)F)c(-c2cc(N3CCOCC3)nc(N3CCOCC3)n2)cn1,inactive,
COc1ccc(-n2nc(C(N)=O)c3c2C(=O)N(c2ccc(N4CCCCC4=O)cc2)CC3)cc1,inactive,
CCNC(=O)Nc1ccc2ncc(Nc3ccc(C)cc3)nc2n1,25.1 µM (active),
C=CC(=O)Nc1cccc(Oc2nc(Nc3ccc(N4CCN(C)CC4)cc3OC)ncc2Cl)c1,inactive,
CC(C)CC(=O)Nc1n[nH]c2c1CN(C(=O)C1CCN(C)CC1)C2(C)C,inactive,
